PubChem BioAssay (NCATS)
Inconclusive results are not listed. Active and inactive are the calls of the source. The call rests on the fitted dose curve; in most records, active means well fitted curve in the direction sought with a large enough effect; inconclusive means small, poorly fitted or top-dose-only effect, or another doubt; inactive means no such curve, though single readings can be large; an effect the other way counts as inactive or inconclusive.

How the values were obtained:
[1] = qHTS of pediatric cancer cell lines to identify multiple opportunities for drug repurposing: Primary screen for TC32 cells (AID 1347089); further: nearly all actives have a fitted effect of over 60% in size
Procedure, shortened: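 Measured quantity: luminescence from CellTiter-Glo, reflecting metabolically active TC32 cells following 48 h of compound. Curves came straight from multi-point titrations, with 8 or 11 points in primary and 11 in confirmatory screening.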

[2] = qHTS of pediatric cancer cell lines to identify multiple opportunities for drug repurposing: Primary screen for DAOY cells (AID 1347090); further: nearly all actives have a fitted effect of over 55% in size
Procedure, shortened: (§1)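 Viability measured as metabolically active cells via CellTiter-Glo luminescence following 48 hours of compound exposure, 11-point dilutions in confirmatory testing. 500-1,000 cells/well plated 5 hours before dosing; controls were DMSO and 2.3 µM bortezomib.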

[3] = qHTS of pediatric cancer cell lines to identify multiple opportunities for drug repurposing: Primary screen for SJ-GBM2 cells (AID 1347091)
Procedure, shortened: as §1

[4] = qHTS of pediatric cancer cell lines to identify multiple opportunities for drug repurposing: Primary screen for A673 cells (AID 1347092); further: nearly all actives have a fitted effect of over 45% in size
Procedure, shortened: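 Cells are plated, rested 5 h, dosed by pintool, incubated 48 h, then lysed with CellTiter-Glo and read by luminescence. DMSO is the neutral control; bortezomib at 2.3 uM final is the positive control.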

[5] = qHTS of pediatric cancer cell lines to identify multiple opportunities for drug repurposing: Primary screen for SK-N-MC cells (AID 1347093)
Procedure, shortened: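 Metabolically active cells were quantified by ATP-dependent luminescence (CellTiter-Glo, 15 min at room temperature) following 48 h treatment. Cells had been plated at 500-1,000 per well and settled for 5 h beforehand.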

[6] = qHTS of pediatric cancer cell lines to identify multiple opportunities for drug repurposing: Primary screen for BT-37 cells (AID 1347094)
Procedure, shortened: (§2)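 ATP-based luminescence (CellTiter-Glo) quantifies viability after a 48-hour exposure. Compounds are dosed across 8 or 11 final concentrations; DMSO and 2.3 µM bortezomib serve as controls.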

[7] = qHTS of pediatric cancer cell lines to identify multiple opportunities for drug repurposing: Primary screen for NB-EBc1 cells (AID 1347095)
Procedure, shortened: as §2

[8] = qHTS of pediatric cancer cell lines to identify multiple opportunities for drug repurposing: Primary screen for U-2 OS cells (AID 1347096); further: nearly all actives have a fitted effect of over 50% in size
Procedure, shortened: (§3)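 Viability after 48 h compound treatment at 37C, 500-1,000 cells/well, read as ATP luminescence with CellTiter-Glo. Primary screens used 11-point (MIPE, 0.78 nM-46 µM) or 8-point (NPC, 0.59 nM-46 µM) final concentrations; follow-up screens used 11-point dilutions.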

[9] = qHTS of pediatric cancer cell lines to identify multiple opportunities for drug repurposing: Primary screen for Saos-2 cells (AID 1347097); further: nearly all actives have a fitted effect of over 40% in size
Procedure, shortened: as §2

[10] = qHTS of pediatric cancer cell lines to identify multiple opportunities for drug repurposing: Primary screen for SK-N-SH cells (AID 1347098); further: nearly all actives have a fitted effect of over 65% in size
Procedure, shortened: (§4)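 Cells (500-1,000/well) rested 5 h, then received compounds for 48 h; metabolically active cells were measured by CellTiter-Glo luminescence. Final concentrations spanned up to 46 µM (MIPE, 11-point) or 0.59 nM-46 µM (NPC, 8-point) in primary screens, 11-point in follow-ups.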

[11] = qHTS of pediatric cancer cell lines to identify multiple opportunities for drug repurposing: Primary screen for BT-12 cells (AID 1347101); further: nearly all actives have a fitted effect of over 25% in size
Procedure, shortened: as §4

[12] = qHTS of pediatric cancer cell lines to identify multiple opportunities for drug repurposing: Primary screen for Rh18 cells (AID 1347102); further: nearly all actives have a fitted effect of over 65% in size
Procedure, shortened: as §3

[13] = qHTS of pediatric cancer cell lines to identify multiple opportunities for drug repurposing: Primary screen for RD cells (AID 1347104); further: nearly all actives have a fitted effect of over 55% in size
Procedure, shortened: as §2

[14] = qHTS of pediatric cancer cell lines to identify multiple opportunities for drug repurposing: Primary screen for MG 63 (6-TG R) cells (AID 1347105); further: nearly all actives have a fitted effect of over 50% in size
Procedure, shortened: as §2

[15] = qHTS of pediatric cancer cell lines to identify multiple opportunities for drug repurposing: Primary screen for NB1643 cells (AID 1347099); further: nearly all actives have a fitted effect of over 50% in size
Procedure, shortened: as §2

[16] = qHTS of pediatric cancer cell lines to identify multiple opportunities for drug repurposing: Primary screen for control Hh wild type fibroblast cells (AID 1347106); further: nearly all actives have a fitted effect of over 55% in size
Procedure, shortened: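 Cells (500-1,000/well) in growth media were settled 5 h at 37 degrees C, then given compounds for 48 h. Viability was read as CellTiter-Glo luminescence. Primary runs used MIPE at 11 points (0.78 nM-46 µM) and NPC at 8 points (0.59 nM-46 µM); follow-ups used 11 points.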

[17] = qHTS of pediatric cancer cell lines to identify multiple opportunities for drug repurposing: Primary screen for LAN-5 cells (AID 1347100)
Procedure, shortened: as §3

[18] = qHTS of pediatric cancer cell lines to identify multiple opportunities for drug repurposing: Primary screen for OHS-50 cells (AID 1347103); further: nearly all actives have a fitted effect of over 40% in size
Procedure, shortened: as §4
Potency means the concentration at half of the fitted maximal effect.

SMILES	Potency [1]	Potency [2]	Potency [3]	Potency [4]	Potency [5]	Potency [6]	Potency [7]	Potency [8]	Potency [9]	Potency [10]	Potency [11]	Potency [12]	Potency [13]	Potency [14]	Potency [15]	Potency [16]	Potency [17]	Potency [18]
CC(O)C1C(=O)N2C(C(=O)O)=C(SC3CNC(C(=O)N(C)C)C3)C(C)C12 (configuration not stated)	inactive	inactive	inactive	inactive	inactive	inactive	inactive	inactive	inactive	inactive	inactive	inactive	inactive	inactive	–	–	–	–
O=C(O)CO.[NH2-].[NH2-].[Pt+2]	inactive	inactive	inactive	inactive	inactive	inactive	inactive	inactive	inactive	inactive	inactive	inactive	inactive	inactive	inactive	inactive	–	–
COc1cccc2c(NCc3ccccc3)nc(-n3c(N)nc4ccccc43)nc12	inactive	9350 nM (active)	9350 nM (active)	5900 nM (active)	3720 nM (active)	7690 nM (active)	9350 nM (active)	9350 nM (active)	–	10800 nM (active)	10900 nM (active)	9350 nM (active)	–	9350 nM (active)	9350 nM (active)	–	9350 nM (active)	9680 nM (active)
CC(NCc1ccc2c(c1)nc(NC(=O)c1ccc(-c3cn[nH]c3)s1)n2CC(C)(C)O)C(C)(C)C (configuration not stated)	2620 nM (active)	2960 nM (active)	296 nM (active)	187 nM (active)	743 nM (active)	485 nM (active)	418 nM (active)	1180 nM (active)	743 nM (active)	961 nM (active)	968 nM (active)	1660 nM (active)	1050 nM (active)	2350 nM (active)	372 nM (active)	2350 nM (active)	132 nM (active)	–
CN(C)Cc1c(C(=O)NCCOc2ccc(C(=O)NO)cc2)oc2ccccc12	5870 nM (active)	3720 nM (active)	1050 nM (active)	935 nM (active)	743 nM (active)	1930 nM (active)	662 nM (active)	2960 nM (active)	2960 nM (active)	2410 nM (active)	3850 nM (active)	590 nM (active)	1870 nM (active)	3720 nM (active)	935 nM (active)	–	–	769 nM (active)
CC(=O)SC[C@@H](C)C(=O)N1CCC[C@H]1C(=O)N[C@@H](Cc1ccccc1)C(=O)O	inactive	inactive	inactive	inactive	inactive	inactive	inactive	inactive	inactive	inactive	inactive	inactive	–	inactive	inactive	inactive	inactive	inactive
Cc1ccc(C(=O)Nc2ccc(CN3CCN(C)CC3)c(C(F)(F)F)c2)cc1C#Cc1cnc2cccnn12	14700 nM (active)	18700 nM (active)	3720 nM (active)	2350 nM (active)	2350 nM (active)	6850 nM (active)	6620 nM (active)	5900 nM (active)	2350 nM (active)	6070 nM (active)	6850 nM (active)	2090 nM (active)	–	7430 nM (active)	23500 nM (active)	–	11800 nM (active)	–
Nc1ccccc1NC(=O)c1ccc(CNc2nccc(-c3cccnc3)n2)cc1	6580 nM (active)	7430 nM (active)	2350 nM (active)	2350 nM (active)	187 nM (active)	3060 nM (active)	743 nM (active)	4690 nM (active)	2350 nM (active)	2410 nM (active)	4850 nM (active)	2090 nM (active)	2960 nM (active)	3720 nM (active)	296 nM (active)	14800 nM (active)	743 nM (active)	968 nM (active)
CCCCc1nc2cc(C=CC(=O)NO)ccc2n1CCN(CC)CC	5870 nM (active)	3720 nM (active)	469 nM (active)	118 nM (active)	29.6 nM (active)	48.5 nM (active)	590 nM (active)	743 nM (active)	29.6 nM (active)	3410 nM (active)	193 nM (active)	14.8 nM (active)	2090 nM (active)	3720 nM (active)	–	–	83.3 nM (active)	153 nM (active)
COCCn1c2c([n+](Cc3cnccn3)c1C)C(=O)c1ccccc1C2=O	65.8 nM (active)	11.8 nM (active)	13.2 nM (active)	5.9 nM (active)	11.8 nM (active)	153 nM (active)	93.5 nM (active)	118 nM (active)	37.2 nM (active)	482 nM (active)	34.3 nM (active)	33.2 nM (active)	11.8 nM (active)	187 nM (active)	209 nM (active)	264 nM (active)	4.7 nM (active)	15.3 nM (active)
